This note sets out measurements from ChEMBL document CHEMBL2218924, “A broad activity screen in support of a chemogenomic map for kinase signalling research and drug discovery” (Biochem J, 2013).

The target of assay [1] is Serine/threonine-protein kinase MRCK beta (Homo sapiens) (UniProt Q9Y5S2). The settings on record: at 1 µM.
For assay [2] the target is unchanged. The note with it: at 10 µM.
The target in assay [3] is Ribosomal protein S6 kinase alpha-5 (Homo sapiens) (UniProt O75582). The note with it: at 1 µM.
Assay [4] has the same target. The note with it: at 10 µM.
In assay [5] the target is Ribosomal protein S6 kinase alpha-4 (Homo sapiens) (UniProt O75676). The note with it: at 1 µM.
The target is the same in assay [6]. The note with it: at 10 µM.
Assay [7] deals with SRSF protein kinase 3 (Homo sapiens) (UniProt Q9UPE1). The note with it: at 1 µM.
Assay [8] shares this target. The note with it: at 10 µM.
Assay [9] addresses T1, Serine/threonine-protein kinase 4 (Homo sapiens) (UniProt Q13043).
T1 sequence (whole entry): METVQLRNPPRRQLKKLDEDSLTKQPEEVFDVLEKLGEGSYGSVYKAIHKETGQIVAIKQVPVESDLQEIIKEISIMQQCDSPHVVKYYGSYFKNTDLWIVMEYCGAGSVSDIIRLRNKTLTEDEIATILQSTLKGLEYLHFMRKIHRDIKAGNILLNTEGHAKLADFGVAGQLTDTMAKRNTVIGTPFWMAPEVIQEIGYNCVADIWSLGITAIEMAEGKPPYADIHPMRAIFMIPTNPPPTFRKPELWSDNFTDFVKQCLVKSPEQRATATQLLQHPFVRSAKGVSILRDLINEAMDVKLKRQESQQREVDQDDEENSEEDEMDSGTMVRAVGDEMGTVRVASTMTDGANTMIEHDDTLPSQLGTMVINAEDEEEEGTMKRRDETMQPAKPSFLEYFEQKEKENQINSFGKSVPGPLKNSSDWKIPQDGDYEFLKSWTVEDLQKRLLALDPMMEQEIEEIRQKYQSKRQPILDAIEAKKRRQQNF
The settings on record: at 1 µM.

Assay [10] has as its target T1, Serine/threonine-protein kinase 4 (Homo sapiens). The note with it: at 10 µM.

Ribosomal protein S6 kinase alpha-4 (Homo sapiens), sequence (O75676 whole entry, looked up): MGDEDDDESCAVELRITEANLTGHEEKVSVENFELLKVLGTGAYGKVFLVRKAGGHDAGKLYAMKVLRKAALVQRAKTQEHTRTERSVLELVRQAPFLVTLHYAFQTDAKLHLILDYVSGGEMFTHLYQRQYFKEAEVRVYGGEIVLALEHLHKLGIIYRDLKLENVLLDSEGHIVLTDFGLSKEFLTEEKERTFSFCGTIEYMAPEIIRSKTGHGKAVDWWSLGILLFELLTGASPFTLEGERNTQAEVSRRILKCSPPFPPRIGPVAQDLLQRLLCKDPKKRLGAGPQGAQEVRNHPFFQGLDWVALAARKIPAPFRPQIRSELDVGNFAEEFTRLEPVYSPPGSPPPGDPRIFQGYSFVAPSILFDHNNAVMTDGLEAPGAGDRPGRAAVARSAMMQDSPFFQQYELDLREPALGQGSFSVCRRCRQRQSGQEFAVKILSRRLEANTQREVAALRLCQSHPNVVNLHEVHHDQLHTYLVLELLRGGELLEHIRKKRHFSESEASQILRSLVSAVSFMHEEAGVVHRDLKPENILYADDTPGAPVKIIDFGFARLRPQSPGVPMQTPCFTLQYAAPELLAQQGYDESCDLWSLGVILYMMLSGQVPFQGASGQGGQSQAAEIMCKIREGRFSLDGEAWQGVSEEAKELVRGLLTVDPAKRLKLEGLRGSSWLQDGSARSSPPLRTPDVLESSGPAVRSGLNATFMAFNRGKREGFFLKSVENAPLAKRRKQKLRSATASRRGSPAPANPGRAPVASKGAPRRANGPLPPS
SRSF protein kinase 3 (Homo sapiens), sequence (Q9UPE1 whole entry): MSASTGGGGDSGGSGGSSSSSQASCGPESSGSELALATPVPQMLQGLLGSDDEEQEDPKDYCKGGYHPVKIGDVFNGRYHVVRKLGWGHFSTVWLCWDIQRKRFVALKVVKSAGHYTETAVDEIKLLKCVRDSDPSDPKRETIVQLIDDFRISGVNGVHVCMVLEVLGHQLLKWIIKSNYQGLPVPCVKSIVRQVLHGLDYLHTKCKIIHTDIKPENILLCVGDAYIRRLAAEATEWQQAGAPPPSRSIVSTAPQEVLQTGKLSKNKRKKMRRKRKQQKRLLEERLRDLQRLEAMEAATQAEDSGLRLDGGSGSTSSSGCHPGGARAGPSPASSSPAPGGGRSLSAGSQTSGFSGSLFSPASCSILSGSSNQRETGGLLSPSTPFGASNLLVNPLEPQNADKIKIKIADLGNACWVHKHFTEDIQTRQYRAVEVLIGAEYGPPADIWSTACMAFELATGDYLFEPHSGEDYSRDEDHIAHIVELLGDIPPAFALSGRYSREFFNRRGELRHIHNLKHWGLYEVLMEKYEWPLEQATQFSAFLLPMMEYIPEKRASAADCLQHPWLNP
Ribosomal protein S6 kinase alpha-5 (Homo sapiens), sequence (O75582 whole entry, looked up): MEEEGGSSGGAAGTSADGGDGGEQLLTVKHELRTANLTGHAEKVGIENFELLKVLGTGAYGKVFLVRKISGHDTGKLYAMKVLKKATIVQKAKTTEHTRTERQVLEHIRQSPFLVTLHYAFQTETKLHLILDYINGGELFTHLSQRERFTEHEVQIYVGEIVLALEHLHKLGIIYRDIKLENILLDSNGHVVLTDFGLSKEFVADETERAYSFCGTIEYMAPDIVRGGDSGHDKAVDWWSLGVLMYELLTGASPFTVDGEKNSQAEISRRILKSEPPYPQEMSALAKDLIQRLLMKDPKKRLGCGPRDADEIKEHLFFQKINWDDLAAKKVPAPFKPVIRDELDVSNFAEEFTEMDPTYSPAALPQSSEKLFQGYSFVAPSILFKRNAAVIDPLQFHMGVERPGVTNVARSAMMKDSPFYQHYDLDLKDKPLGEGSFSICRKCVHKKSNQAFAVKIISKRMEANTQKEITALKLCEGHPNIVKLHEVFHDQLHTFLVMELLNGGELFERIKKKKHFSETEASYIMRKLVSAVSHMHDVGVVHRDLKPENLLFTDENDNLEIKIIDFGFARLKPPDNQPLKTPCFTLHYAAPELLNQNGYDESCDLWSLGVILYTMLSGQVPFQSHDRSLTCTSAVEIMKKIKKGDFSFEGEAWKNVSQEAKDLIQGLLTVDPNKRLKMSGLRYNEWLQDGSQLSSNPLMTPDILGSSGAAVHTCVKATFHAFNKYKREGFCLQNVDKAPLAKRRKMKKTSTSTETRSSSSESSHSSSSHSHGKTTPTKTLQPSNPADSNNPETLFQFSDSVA
Serine/threonine-protein kinase MRCK beta (Homo sapiens), sequence (Q9Y5S2 whole entry): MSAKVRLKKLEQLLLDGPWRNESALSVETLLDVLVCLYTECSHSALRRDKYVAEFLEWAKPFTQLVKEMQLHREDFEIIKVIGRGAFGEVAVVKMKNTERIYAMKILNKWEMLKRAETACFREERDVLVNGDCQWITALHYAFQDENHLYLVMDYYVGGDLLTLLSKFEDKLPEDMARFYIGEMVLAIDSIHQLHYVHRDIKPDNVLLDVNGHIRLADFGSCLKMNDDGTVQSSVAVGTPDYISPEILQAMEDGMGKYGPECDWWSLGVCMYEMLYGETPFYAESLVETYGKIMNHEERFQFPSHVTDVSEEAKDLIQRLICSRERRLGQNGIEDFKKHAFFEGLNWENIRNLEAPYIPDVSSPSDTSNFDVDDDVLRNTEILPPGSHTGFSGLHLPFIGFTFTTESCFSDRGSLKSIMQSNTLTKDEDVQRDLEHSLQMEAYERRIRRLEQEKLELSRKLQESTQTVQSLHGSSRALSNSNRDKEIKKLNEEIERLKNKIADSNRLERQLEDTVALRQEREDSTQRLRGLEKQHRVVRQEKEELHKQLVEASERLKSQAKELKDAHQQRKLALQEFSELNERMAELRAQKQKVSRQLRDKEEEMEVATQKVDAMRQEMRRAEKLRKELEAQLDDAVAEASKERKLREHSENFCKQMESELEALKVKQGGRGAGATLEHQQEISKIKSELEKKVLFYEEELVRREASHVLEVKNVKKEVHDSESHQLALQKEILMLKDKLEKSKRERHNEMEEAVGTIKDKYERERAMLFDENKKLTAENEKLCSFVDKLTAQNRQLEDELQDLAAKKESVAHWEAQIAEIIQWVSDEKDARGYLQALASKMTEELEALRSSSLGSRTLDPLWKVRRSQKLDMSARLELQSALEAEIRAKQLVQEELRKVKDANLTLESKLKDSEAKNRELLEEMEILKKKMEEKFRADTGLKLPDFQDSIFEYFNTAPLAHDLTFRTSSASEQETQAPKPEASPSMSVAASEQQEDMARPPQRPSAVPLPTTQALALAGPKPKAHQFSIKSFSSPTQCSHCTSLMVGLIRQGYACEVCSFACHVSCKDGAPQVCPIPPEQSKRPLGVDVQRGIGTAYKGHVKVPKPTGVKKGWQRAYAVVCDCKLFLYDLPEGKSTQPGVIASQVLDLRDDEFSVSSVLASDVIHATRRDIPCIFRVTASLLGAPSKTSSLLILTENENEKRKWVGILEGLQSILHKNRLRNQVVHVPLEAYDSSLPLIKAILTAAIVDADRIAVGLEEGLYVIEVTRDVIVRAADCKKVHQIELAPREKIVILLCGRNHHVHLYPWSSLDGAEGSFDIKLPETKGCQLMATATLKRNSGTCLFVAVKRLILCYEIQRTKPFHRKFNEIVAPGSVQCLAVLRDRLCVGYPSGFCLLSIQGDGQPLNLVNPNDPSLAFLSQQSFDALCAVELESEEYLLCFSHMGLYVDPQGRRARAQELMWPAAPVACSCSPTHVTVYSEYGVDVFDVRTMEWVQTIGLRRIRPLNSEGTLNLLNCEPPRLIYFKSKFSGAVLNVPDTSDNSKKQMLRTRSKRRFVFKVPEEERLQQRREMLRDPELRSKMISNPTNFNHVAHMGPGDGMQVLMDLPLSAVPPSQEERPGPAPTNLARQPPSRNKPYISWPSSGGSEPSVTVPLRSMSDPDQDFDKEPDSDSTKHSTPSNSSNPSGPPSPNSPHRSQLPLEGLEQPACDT

By residual activity is commonly meant the signal under treatment as a percentage of the control signal. `CCC(=O)Nc1ccc2ncnc(Nc3cccc(Br)c3)c2c1`: the residual activity in assay [1] worked out at 89%; in assay [2] it was 77%; in assay [3], 113%; in [4], 112%; in [5] it was 94%; in [6] it was 116%. Also, the residual activity was 94% in assay [7], 84% in assay [8], 91% in [9] and 95% in assay [10].
In the case of `CC[n+]1c(/C=C/N(C)c2ccccc2)n(-c2ccccc2)c2ccc(-c3nc4ccccc4s3)cc21`, the residual activity in [1] turned out to be 98%; in assay [2], 83%; in assay [3] it was 139%; in assay [4] it was 99%; in [5], 108%; in assay [6], 96%. Moreover, the residual activity in assay [7] was 107%; in assay [8] it was 82%; in assay [9], 103%; in [10], 73%.
Take `Cc1cc(Nc2nc(-c3ccccc3)nc3ccccc23)n[nH]1`: the residual activity in assay [1] turned out to be 96%; in [2] it was 99%; in assay [3] it was 72%; in [4], 39%; in assay [5] it was 59%; in assay [6], 14%. Also, the residual activity worked out at 46% in assay [7], 16% in [8], 48% in assay [9] and 6% in assay [10].
Regarding `O=C1NC(=O)c2c1c1c3ccccc3[nH]c1c1[nH]c3cc(Br)ccc3c21`, the residual activity worked out at 85% in assay [1]; 85% in [2]; 94% in [3]; 84% in assay [4]; 87% in assay [5]; 76% in assay [6]. The residual activity in [7] is 92%; in assay [8], 86%; in assay [9], 92%; in [10], 38%.
Turning to `CO[C@H]1C[C@@H]2CC[C@@H](C)[C@@](O)(O2)C(=O)C(=O)N2CCCC[C@H]2C(=O)O[C@H]([C@H](C)C[C@@H]2CC[C@@H](O)[C@H](OC)C2)CC(=O)[C@H](C)/C=C(\C)[C@@H](O)[C@@H](OC)C(=O)[C@H](C)C[C@H](C)/C=C/C=C/C=C/1C`, the residual activity in assay [1] is 95%; in assay [2] it was 104%; in [3] it was 123%; in [4] it was 110%; in assay [5], 87%; in assay [6], 105%. The residual activity in assay [7] is 105%; in [8], 88%; in assay [9] it was 93%; in assay [10], 97%.
For the compound `CNc1cc2c(Nc3cccc(Br)c3)ncnc2cn1`, the residual activity in assay [1] is 86%; in [2], 84%; in assay [3], 133%; in assay [4] it was 110%; in assay [5], 104%; in assay [6], 109%. Further, the residual activity amounted to 99% in [7], 25% in assay [8], 95% in [9] and 102% in assay [10].
Take `O=C1NC(=O)c2cc(Nc3ccc(F)cc3)c(Nc3ccc(F)cc3)cc21`: the residual activity was determined as 79% in assay [1]; 64% in [2]; 128% in [3]; 93% in assay [4]; 97% in assay [5]; 91% in assay [6]. The residual activity in assay [7] was determined as 106%; in [8] it was 84%; in assay [9], 92%; in [10], 100%.
In the case of `C[C@@H](N)[C@H]1CC[C@H](C(=O)Nc2ccncc2)CC1`, the residual activity in assay [1] is 95%; in [2], 69%; in assay [3], 90%; in assay [4], 50%; in assay [5], 82%; in assay [6], 58%. For the same compound, the residual activity was 96% in assay [7], 98% in assay [8], 105% in [9] and 79% in assay [10].
In the case of `Ic1cccc(CSc2nnc(-c3ccncc3)o2)c1`, the residual activity in assay [1] is 87%; in assay [2], 82%; in assay [3], 95%; in assay [4], 82%; in [5] it was 65%; in assay [6], 53%. The residual activity turned out to be 90% in [7], 92% in assay [8], 106% in [9] and 101% in [10].
`CC(C)n1cnc2/c(=N/c3cccc(Cl)c3)nc(NCCO)[nH]c21`: the residual activity in [1] was 85%; in assay [2], 82%; in assay [3] it was 62%; in assay [4], 50%; in assay [5] it was 57%; in assay [6], 37%. Moreover, the residual activity in assay [7] was determined as 61%; in assay [8], 19%; in assay [9], 61%; in assay [10], 58%.
For `O=c1c2ccccc2[nH]c(=S)n1CCN1CCC(=C(c2ccc(F)cc2)c2ccc(F)cc2)CC1`, the residual activity stood at 94% in assay [1]; 86% in assay [2]; 127% in assay [3]; 104% in assay [4]; 110% in [5]; 97% in [6]. Moreover, the residual activity was found to be 103% in assay [7], 89% in [8], 93% in assay [9] and 101% in assay [10].
As to `CCN(CC)CCCCN1c2ccccc2Oc2ccc(Cl)cc21`, the residual activity in [1] was 108%; in assay [2], 99%; in [3], 146%; in assay [4], 119%; in assay [5] it was 111%; in assay [6] it was 116%. Also, the residual activity in [7] worked out at 104%; in [8], 97%; in assay [9], 106%; in [10], 100%.
On to `COc1ccc(CNc2nc(N(CCO)CCO)nc3c2ncn3C(C)C)cc1`, for which the residual activity in assay [1] stood at 88%; in assay [2], 83%; in [3] it was 92%; in assay [4], 96%; in [5], 88%; in [6] it was 82%. The residual activity in [7] came out at 105%; in [8] it was 84%; in [9] it was 74%; in [10] it was 112%.
For `O=C1NC(=O)/C(=C\c2ccc3nccnc3c2)S1`, the residual activity came out at 93% in assay [1]; 53% in [2]; 123% in assay [3]; 90% in assay [4]; 89% in [5]; 68% in assay [6]. Also, the residual activity in assay [7] was determined as 94%; in [8], 69%; in assay [9], 94%; in assay [10] it was 101%.
For `COc1ccc(S(=O)(=O)N(CCO)c2ccccc2CN(C)C/C=C/c2ccc(Cl)cc2)cc1`, the residual activity in assay [1] stood at 98%; in assay [2] it was 78%; in [3], 115%; in assay [4], 114%; in assay [5], 96%; in assay [6], 85%. Further, the residual activity in assay [7] was determined as 102%; in assay [8], 104%; in [9], 107%; in [10] it was 90%.
For the compound `O=C1NC(=O)/C(=C/c2ccc3c(c2)OC(F)(F)O3)S1`, the residual activity turned out to be 106% in assay [1]; 85% in assay [2]; 133% in assay [3]; 112% in [4]; 105% in assay [5]; 97% in assay [6]. The residual activity in [7] turned out to be 100%; in [8] it was 74%; in [9], 100%; in assay [10], 107%.
`N#CC(C#N)=C(N)/C(C#N)=C/c1ccc(O)cc1`: the residual activity in assay [1] was determined as 96%; in assay [2] it was 84%; in [3], 122%; in [4] it was 92%; in assay [5], 91%; in [6], 85%. For the same compound, the residual activity in [7] turned out to be 119%; in [8], 82%.
